From PubChem
SW480 rerep – induces DNA re-replication in SW480 colon adenocarcinoma cells; actives 1.8% (n = 340,000); SW480 DNA re-replication, Hoechst DNA content imaging, 48 h; Potency, µM (doses to about 46.1 µM), inactives show top-dose re-replication activation, actives largely listed as activators; also: % of control where 0% means no effect; nearly all actives have a fitted effect of over 55% in size
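Hoechst fluorescence of nuclei (405 nm excitation, 500-530 nm emission) measured by plate-scanning imager after 48 hr compound exposure at 37 C; re-replication scored as increased number of nuclei with elevated intensity.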
12-LOX inh – blocks human arachidonate 12S-lipoxygenase. P18054. purified 12hLO, xylenol orange hydroperoxide absorbance. Potency, µM (doses to about 108 µM), inactives show top-dose activity change, negative = inhibition, actives largely listed as inhibitors. actives 1.1% (n = 580,000); also: % is scaled to controls: 0 for no effect and ±100 for the full control effect
Target sequence (P18054 whole entry, looked up): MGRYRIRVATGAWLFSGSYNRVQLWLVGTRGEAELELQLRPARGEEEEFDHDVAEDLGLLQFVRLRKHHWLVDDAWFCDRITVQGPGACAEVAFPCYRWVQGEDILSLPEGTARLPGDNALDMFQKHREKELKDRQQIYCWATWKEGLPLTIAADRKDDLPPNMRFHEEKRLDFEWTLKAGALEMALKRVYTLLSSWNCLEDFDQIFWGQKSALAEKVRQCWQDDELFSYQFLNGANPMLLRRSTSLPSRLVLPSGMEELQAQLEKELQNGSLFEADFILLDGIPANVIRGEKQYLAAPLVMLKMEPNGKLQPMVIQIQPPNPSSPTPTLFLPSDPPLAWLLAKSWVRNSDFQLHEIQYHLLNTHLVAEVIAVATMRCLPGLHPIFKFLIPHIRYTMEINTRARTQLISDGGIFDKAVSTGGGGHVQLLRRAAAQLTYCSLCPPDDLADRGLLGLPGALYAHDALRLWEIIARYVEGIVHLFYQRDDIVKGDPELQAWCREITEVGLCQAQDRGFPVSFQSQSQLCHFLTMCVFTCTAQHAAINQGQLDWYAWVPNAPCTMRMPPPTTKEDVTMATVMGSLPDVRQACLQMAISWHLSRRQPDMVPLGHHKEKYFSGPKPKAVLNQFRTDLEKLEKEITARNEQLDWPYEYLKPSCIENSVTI
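Hydroperoxide product was detected by ferrous iron/xylenol orange as the 573 to 405 nm absorbance ratio. Arachidonic acid at 40 uM (final) was turned over for 30 min at room temperature by 150 nM human 12hLO, pH 7.0 Hepes buffer, after 15 min compound preincubation.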
MCF10A rerep – induces DNA re-replication in MCF 10a normal breast cells; Potency, µM (series often up to 46.1 µM), without a hit: at the highest dose activity, positive = re-replication, usual class: activators; actives 2.9% (n = 350,000); MCF 10A DNA re-replication, Hoechst nuclear intensity, 48 h; also: % of control where 0% means no effect; nearly all actives have a fitted effect of over 50% in size
KB-3-1 cytotox – KB-3-1 parental cell cytotoxicity; KB-3-1 viability, CellTiter-Glo ATP luminescence, 72 h; AID 1347075; actives 1.4% (n = 400,000); Potency, µM (doses to about 46.1 µM), most hits filed as cytotoxic; also: % is scaled to controls: 0 for no effect and ±100 for the full control effect; nearly all actives have a fitted effect of over 60% in size
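Parental KB-3-1 viability, qHTS format: 72 h compound exposure, 37 °C; CellTiter-Glo; media-only wells and DMSO plates as controls; concentration-effect fits on corrected data.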
KB-V1 cytotox – kills drug-selected multidrug resistant KB-V1 cells; KB-V1 MDR cells viability, CellTiter-Glo, 72 h; Potency, µM (series often up to 46.1 µM), most hits filed as cytotoxic; actives 3.4% (n = 400,000); AID 1347076; also: % is scaled to controls: 0 for no effect and ±100 for the full control effect; nearly all actives have a fitted effect of over 60% in size
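KB-V1 MDR subline cells in DMEM (phenol-red free, 10% FBS) exposed to compounds in qHTS concentration series for 72 h at 37 degrees C. Viability read by CellTiter-Glo luminescence; concentration-effect curves fitted after normalization and correction.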
PINK1 expr mod – modulators of PINK1 expression | actives 0.2% (n = 410,000) | Potency, µM (doses to about 76.6 µM), for the others: at the highest dose activation (PINK1 increase), actives largely listed as activators | PINK1 immunofluorescence, high-content cytometry, 24 h; active = well fitted activation curve with a large enough effect; inconclusive = small, poorly fitted or top-dose-only effect; cell line not stated here; also: % of control where 0% means no effect; nearly all actives have a fitted effect of over 65% in size
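Readout is PINK1 immunofluorescence, quantified alongside mitochondrial, cell and nuclear markers by laser-scanning microplate cytometry. Cells from a stable line were exposed to compound titrations (5 concentrations) for 24 hours, with CCCP controls.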
Active calls of the source: *; i = inactive; u = inconclusive; x = no result given; [ ] = dose if it differs, or a comment. Shown are actives, neighbours in structure and some others; about 5.8% of the full set was active somewhere. Unless noted, calls follow the shape of the dose curve; as a rule, active = well fitted curve in the direction sought with a large enough effect; inconclusive = small, poorly fitted or top-dose-only effect, or another doubt; inactive = no such curve, though single readings can be large; an effect the other way counts as inactive or inconclusive. Potency is read from the fitted curve at half-maximal effect.

SMILES | SW480 rerep | 12-LOX inh | MCF10A rerep | KB-3-1 cytotox | KB-V1 cytotox | PINK1 expr mod
CCOC(=O)C(NC(=O)/C=C/c1cc(Cl)c(OC)c(OC)c1)C(=O)OCC | x | 10% | x | x | x | x
Clc1ccc(CSc2ncn(-c3ccccc3)n2)cc1 | -14% | -12% | 6% | i | 21µM* | 0%
Cc1cc(C)n(CC(O)COc2ccc(Cl)cc2)n1 (stereo unspecified) | 3% | -9% | u | i | i | 0%
Cc1ccc(CN2C[C@@H](CO)[C@H](c3nc(C)no3)C2)cc1 | x | 28% | x | x | x | x
O=C1/C(=C/c2ccccc2)CCC1C1CCCC1 (stereo unspecified) | 12% | 5% | 20% | i | i | 4%
O=C1CN(C(=O)CCC(=O)N2CCCC(Cc3nncn3-c3ccccc3)C2)c2ccccc2N1 (stereo unspecified) | x | 0% | x | x | x | x
CC(Sc1nc2cc(S(=O)(=O)N3CCCCC3)ccc2o1)C(=O)Nc1ccccc1 (stereo unspecified) | x | -2% | x | x | x | x
O=S(=O)(c1ccc(Cl)cc1)c1snnc1-c1ccccc1 | u | 0% | u | 5.8µM* | u | -2%
CCOc1ncccc1C(=O)N1CCN(c2cccc(C)c2C)CC1 | 0.73µM* | 4% | u | 1µM* | u | 0%
CNCC(C)COc1ccccc1OCc1ccccc1 (stereo unspecified) | 10% | -17% | 0% | i | 21µM* | 0%
COc1cc(NS(=O)(=O)c2ccc(NC(=S)NC(=O)c3cccs3)cc2)nc(OC)n1 | -6% | 32µM* | 1% | i | i | 2%
O=C1Cc2c([nH]c3ccc(Br)cc23)-c2ccccc2N1 | 26% | u | 4.1µM* | u | u | -1%
CS(=O)(=O)N1CCC(C(=O)Nc2ccc(Oc3ccccc3)cc2)CC1 | 16µM* | 13% | 9.2µM* | i | u | -1%[38.3 µM]
Cc1nc2ccccc2c(=O)n1/N=C/c1cn[nH]c1-c1ccccc1 | -5% | 2% | 10% | u | i | 2%
CCN(CC(=O)Nc1cccc(OC)c1)C(=O)Cc1nc(-c2ccccc2)oc1C | x | -7% | x | x | x | x
CC(C)c1ccc(/C=C/C(=O)NC(=S)Nc2ccc(CN3CCOCC3)cc2)cc1 | 23% | 40µM* | 23µM* | i | u | 0%
Cc1ccc(CSc2nc3ccncc3n2Cc2nc(-c3ccc(Cl)cc3)oc2C)cc1 | x | 0% | x | i | i | 5%
COc1ccc(C2=Nn3c(nnc3-c3ccccc3Cl)SC2)cc1OC1CCOC1 (stereo unspecified) | u | -13% | u | 13µM* | u | 14%
CCOc1ccc(-c2cn3c(n2)sc2cc(C(=O)NCCCN4CCCCC4)ccc23)cc1 | x | 9% | x | u | 21µM* | 4%
Cc1cc2oc(C(=O)NCc3ccccc3)cc(=O)c2cc1C | 8.2µM* | 9% | 14% | i | i | 17%
CCCCCC(=O)N[C@@H](c1ccccc1)[C@@H](O)C(=O)O[C@H]1C[C@@]2(O)[C@@H](OC(=O)c3ccccc3)C3[C@](C)(C(=O)[C@H](OC(C)=O)C(=C1C)C2(C)C)[C@@H](O)C[C@H]1OC[C@@]31OC(C)=O (stereo partly specified) | 0.18µM* | 13% | u | 0.21µM* | u | 6%
O=C(NCCN1CCC(n2c(=O)[nH]c3ccccc32)CC1)c1ccc(F)c(C(F)(F)F)c1 | x | u | x | i | i | 1%
COc1cc(NS(=O)(=O)c2ccc(NC(=S)NC(=O)c3ccc(F)c(F)c3)cc2)nc(OC)n1 | -19% | 13µM* | 3% | i | i | 1%
CC(C)CN1CCOC(CNC(=O)CSc2cc(C(=O)NC3CC3)c3ccccc3n2)C1 (stereo unspecified) | x | -28% | x | x | x | x
Cn1cc(CNCC2(COc3ccc(C(F)(F)F)cn3)C[C@@H](O)[C@@H](O)C2)cn1 (stereo partly specified) | x | 18µM* | x | x | x | x
SMILES | SW480 rerep | 12-LOX inh | MCF10A rerep | KB-3-1 cytotox | KB-V1 cytotox | PINK1 expr mod
COC(=O)C1=CN(Cc2ccccc2)C=C(C(=O)OC)C1c1cc(F)ccc1F | u | 85% | 21µM* | i | i | 2%
CC(C)(C)c1ccc(OCc2nn3c(CN4CCCCC4)nnc3s2)cc1 | x | -25% | x | x | x | x
CC(NC(=O)c1ccc(F)cc1)c1nc2ccccc2n1Cc1ccccc1F (stereo unspecified) | 26% | 24% | 1% | i | 2.1µM* | -2%[38.3 µM]
COc1ccc(OC)c(S(=O)(=O)N2CCC(C(=O)Nc3cc(C)ccc3C)CC2)c1 | 4.6µM* | 4% | u | i | u | 3%[38.3 µM]
COC(=O)c1ccccc1NC(=O)Cn1cnc2c(cnn2-c2ccccc2)c1=O | -5% | -19% | -7% | i | 6.5µM* | 6%[38.3 µM]
CC(=O)N(Cc1cc2cccc(C)c2[nH]c1=O)C(C)(C)C | x | 33% | x | x | x | x
